# Assay outcomes as filed in PubChem BioAssay.
# HSP90 refold inh – blocks HSP90-mediated luciferase refolding in reticulocyte lysate; Rabbit reticulocyte lysate, luciferase refolding luminescence, 3 h; inhibition, % at 5.6 µM; 290,000 compounds, 0.91% hits; AID 1789;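 active means inhibition above the screen-wide mean plus 3 SD, computed separately per campaign, cut at about 16% in these data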;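 further: 0% = DMSO wells and 100% = 60 µM geldanamycin wells; inhibitors lower the luminescence because luciferase stays unfolded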
# Mdm2-MdmX inh – disrupts the human Mdm2-MdmX interaction | O15151+Q00987 | SaOS-2 split-luciferase Mdm2/MdmX complementation, luminescence | inhibition, % at 8 µM | 330,000 compounds, 3% hits;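 active means inhibition of at least 50% at 8 µM in the primary screen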
# KKLEB cytotox – CF airway cell cytotoxicity counter-screen | KKLEB CF airway cells viability, ATPlite luminescence, overnight; hits give low values; cells stimulated with P. aeruginosa culture filtrate | activity change (cytotoxicity), % at 5 µM | 360,000 compounds, 0.36% hits;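 active means corrected activity change at or below -50% at 5 µM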
# Peg3 prom inh-1 – reduces Peg3 promoter-driven luciferase expression in HeLa | HeLa PEG-Prom luciferase reporter, luminescence, overnight | 360,000 compounds, 1.7% hits | inhibition, % at 20 µM | AID 588405;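 active means inhibition of at least 50% at 20 µM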
# CF NFkB block – inhibitors of cystic fibrosis induced NF-kB. inhibition, % at 5 µM. 360,000 compounds, 0.86% hits. KKLEB NF-kB-GFP reporter, PAF-induced, GFP fluorescence overnight;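 active means at least 50% inhibition at 5 µM, scaled per plate between neutral and stimulator controls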;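 further: PAF is a Pseudomonas aeruginosa culture filtrate used as stimulus; plate controls were PAF-stimulated DMSO wells for no effect and unstimulated DMSO wells for full effect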
# LGR2 inh – inhibitors of bursicon-induced Drosophila LGR2 receptor cAMP signaling. HEK293 LGR2, CRE-luciferase, bursicon-stimulated, 4 h. inhibition, % at 9.99 µM. 380,000 compounds, 0.35% hits;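 active means drop in luminescence signal, shown as inhibition above about 50% in the replicate tests, limit read from the data, passing the limit was not always enough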;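 further: agonist challenge used bursicon conditioned medium at about half maximal strength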
# HSP90 inh confirm – confirmation of HSP90 inhibitors. inhibition, % at 5.9 µM. shares compounds with HSP90 refold inh. 2,300 compounds, 64% hits. rabbit reticulocyte lysate, luciferase refolding luminescence, 3 h; in the data active means inhibition above about 18%;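 further: 0% = vehicle wells and 100% = reference inhibitor wells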
# FLuc counter-1 – counter-screen for HSP90 inhibitors: inhibitors of firefly luciferase | shares compounds with HSP90 refold inh | purified native firefly luciferase, luminescence | 2,300 compounds, 48% hits | inhibition, % at 5.9 µM;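 active means inhibition above the mean inhibition of all tested sample wells plus 3 SD, cut at about 10% in these data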;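 further: 0% = DMSO with luciferase and 100% = wells lacking luciferase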
# Target sequence (P08659 whole entry, looked up): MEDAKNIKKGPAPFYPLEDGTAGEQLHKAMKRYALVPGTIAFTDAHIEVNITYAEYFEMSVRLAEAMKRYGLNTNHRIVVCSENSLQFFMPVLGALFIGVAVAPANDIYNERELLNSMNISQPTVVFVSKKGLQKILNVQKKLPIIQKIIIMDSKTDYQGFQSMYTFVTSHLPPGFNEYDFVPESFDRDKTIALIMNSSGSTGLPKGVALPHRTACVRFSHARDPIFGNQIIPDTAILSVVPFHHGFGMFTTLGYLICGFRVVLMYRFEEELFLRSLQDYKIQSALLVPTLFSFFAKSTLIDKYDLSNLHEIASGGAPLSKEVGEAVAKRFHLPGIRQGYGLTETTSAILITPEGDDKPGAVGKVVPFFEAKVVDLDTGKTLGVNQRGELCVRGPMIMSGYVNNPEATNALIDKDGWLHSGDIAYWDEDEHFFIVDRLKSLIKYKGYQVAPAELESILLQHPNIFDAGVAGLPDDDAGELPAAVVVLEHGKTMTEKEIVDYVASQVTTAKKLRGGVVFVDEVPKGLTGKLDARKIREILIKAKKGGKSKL
# Mdm2-MdmX conf – human Mdm2/MdmX binding inhibition, confirmed. luminescent assay. shares compounds with Mdm2-MdmX inh. 10,000 compounds, 55% hits. inhibition, % at 8 µM; in the data active means inhibition above about 40%
# FLuc counter-2 – counter-screen for Mdm2/MdmX inhibitors: full-length luciferase. SaOS-2 full-length luciferase counterscreen, luminescence. 6,200 compounds, 77% hits. shares compounds with Mdm2-MdmX inh. inhibition, % at 8 µM;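 active means mean inhibition at 8 µM reaching about 37%, which flags the compound as non-specific, limit read from the data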;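 further: p53-null SaOS-2 cells with luciferase driven by a doxycycline-inducible promoter; compound on cells about two nights before reading with doxycycline added after day one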
# Peg3 prom inh-2 – confirmation of Peg3 promoter inhibitors. shares compounds with Peg3 prom inh-1. HeLa PEG-Prom luciferase reporter, luminescence, overnight. inhibition, % at 20 µM. 1,300 compounds, 84% hits. AID 602417;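 active means at 20 µM dose, 40% or more inhibition averaged across four replicates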
# * = called active by the depositor; . = no result given. An excerpt weighted towards active compounds, which were near 3.6% of everything screened.
SMILES,HSP90 refold inh,Mdm2-MdmX inh,KKLEB cytotox,Peg3 prom inh-1,CF NFkB block,LGR2 inh,HSP90 inh confirm,FLuc counter-1,Mdm2-MdmX conf,FLuc counter-2,Peg3 prom inh-2
O=C(OCC(F)(F)F)c1cccc(COc2ccc3ccccc3c2)c1,25*,35,-3,73*,0,.,93*,22*,.,.,77*
C/C=C/c1ccc([C@@H]2[C@@H](CO)N(C(C)=O)C23CN(C(=O)c2ccc(F)cc2)C3)cc1,.,.,.,.,.,-5,.,.,.,.,.
O=C1c2ccccc2S(=O)(=O)N1Cc1nc2ccccc2s1,37*,90*,-1,93*,1,.,21*,-5,87*,33,58*
O=C(O)c1cccc(COc2ccc3c(c2)CCC3)c1,83*,68*,-4,85*,11,101*,95*,93*,78*,24,73*
CC(C)NC(=O)Nc1ccc2c(c1)C(=O)N([C@@H](C)CO)C[C@@H](C)[C@H](CN(C)C(=O)Nc1ccc(C(F)(F)F)cc1)OCCCC[C@@H](C)O2,.,.,.,.,.,9,.,.,.,.,.
CN1CCN(c2ccc(NC(=O)N3CCc4ccccc43)cc2)CC1,72*,16,-20,58*,6,60*,71*,61*,.,.,51*
CC1/C(=N/O)CC(c2ccccc2)NC1c1ccccc1 (stereo unspecified),6,-13,-5,14,0,.,.,.,.,.,.
C(=N\Nc1ccc2ccccc2n1)/c1ccc2c(c1)OCCO2,68*,69*,-22,79*,2,88*,93*,92*,79*,98*,77*
CCc1ccn2cc(-c3ccc4c(c3)OCO4)nc2c1,73*,62*,-76*,84*,-16,97*,86*,85*,53*,92*,72*
